Experimental data: PubChem BioAssay (NCI)
About 83,000 compounds went through this panel and 20% of them were active in at least one assay; those are over-represented in the sample as a whole.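 Activity criterion: percent growth below 10, measured after cells in 96-well plates were exposed to a single compound concentration for 48 hours.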 Active and inactive are the calls of the source.

Columns and labels:
Assay in all cases: NCI-60 one-dose screen, 48 h (100 = growth as untreated, 0 = no growth, -100 = all killed)
Settings in all cases: 10 µM unless noted
NCI-H23 lung = system: NCI-H23 lung
NCI-H226 lung = system: NCI-H226 lung
NCI-H322M lung = system: NCI-H322M lung
HOP-62 NSCLC = system: HOP-62 NSCLC
NCI-H460 lung = system: NCI-H460 lung
HOP-92 NSCLC = system: HOP-92 NSCLC
NCI-H522 lung = system: NCI-H522 lung
A549/ATCC NSCLC = system: A549/ATCC NSCLC
786-0 renal = system: 786-0 renal
COLO 205 colon = system: COLO 205 colon
DU-145 prostate = system: DU-145 prostate
K-562 leukemia = system: K-562 leukemia
MALME-3M melanoma = system: MALME-3M melanoma
MDA-MB-231 breast = system: MDA-MB-231 breast
RXF 393 renal = system: RXF 393 renal
SF-268 CNS = system: SF-268 CNS
SF-295 CNS = system: SF-295 CNS
SF-539 CNS = system: SF-539 CNS
UACC-257 melanoma = system: UACC-257 melanoma
M14 melanoma = system: M14 melanoma

Measured: growth

C#CCOc1cccc(-c2ncc3cc(NC(=O)CCl)ccc3n2)c1
inactive: NCI-H322M lung 69.4% | NCI-H460 lung 27.8% | HOP-92 NSCLC 14.2% | A549/ATCC NSCLC 73.4% | SF-295 CNS 69.4% | UACC-257 melanoma 62%
active: NCI-H23 lung -13.8% | NCI-H226 lung 2.41% | HOP-62 NSCLC -5.99% | NCI-H522 lung -72.2% | 786-0 renal -81.4% | COLO 205 colon -77.7% | DU-145 prostate -73.1% | K-562 leukemia 2.16% | MALME-3M melanoma -69% | MDA-MB-231 breast -10.3% | RXF 393 renal -86.3% | SF-268 CNS -41.8% | SF-539 CNS -25.9% | M14 melanoma -45.9%

NC(=O)OCCn1cc(-c2nc(-c3c[nH]c4ncccc34)cs2)c2ccccc21
inactive: NCI-H23 lung 63.3% | NCI-H226 lung 53% | NCI-H322M lung 65.9% | HOP-62 NSCLC 39.2% | NCI-H460 lung 17.8% | HOP-92 NSCLC 49.1% | A549/ATCC NSCLC 36.9% | 786-0 renal 42.9% | DU-145 prostate 64.9% | K-562 leukemia 11.8% | MALME-3M melanoma 62.4% | MDA-MB-231 breast 49.7% | RXF 393 renal 46.3% | SF-268 CNS 50% | SF-295 CNS 25.5% | SF-539 CNS 33.8% | UACC-257 melanoma 60.5% | M14 melanoma 11.8%
active: NCI-H522 lung 5.49%

Cc1[nH]c(/C=C/C(=O)c2ccc(C(F)(F)F)c(F)c2)c(C)c1C(=O)NCC(C)C
inactive: NCI-H23 lung 101% | NCI-H226 lung 98.2% | NCI-H322M lung 101% | HOP-62 NSCLC 87.7% | NCI-H460 lung 101% | HOP-92 NSCLC 108% | NCI-H522 lung 99.4% | A549/ATCC NSCLC 95.4% | 786-0 renal 103% | COLO 205 colon 113% | DU-145 prostate 101% | K-562 leukemia 101% | MALME-3M melanoma 96.6% | MDA-MB-231 breast 99.4% | RXF 393 renal 93.8% | SF-268 CNS 95.8% | SF-295 CNS 90.9% | SF-539 CNS 96% | UACC-257 melanoma 99.2% | M14 melanoma 104%

CCCCCCCCNc1cc2c3c(c1)CCCN3CCC2
inactive: NCI-H226 lung 39.1% | NCI-H322M lung 111% | HOP-62 NSCLC 27% | NCI-H460 lung 16.9% | A549/ATCC NSCLC 76.4% | 786-0 renal 42.7% | K-562 leukemia 18.8% | MALME-3M melanoma 48.5% | RXF 393 renal 29.1% | SF-268 CNS 18.3% | SF-295 CNS 14% | M14 melanoma 30.3%
active: NCI-H23 lung -9.97% | HOP-92 NSCLC -5.51% | NCI-H522 lung -28.4% | COLO 205 colon 3.21% | DU-145 prostate -2.64% | MDA-MB-231 breast 6.88% | SF-539 CNS 8.74% | UACC-257 melanoma -11.6%

CCC/C(=N\NC(N)=O)C(OC)OC
inactive: NCI-H23 lung 99.9% | NCI-H226 lung 108% | NCI-H322M lung 109% | HOP-62 NSCLC 109% | NCI-H460 lung 109% | HOP-92 NSCLC 68.4% | NCI-H522 lung 79.9% | A549/ATCC NSCLC 93.6% | 786-0 renal 99.4% | COLO 205 colon 110% | DU-145 prostate 96.2% | K-562 leukemia 118% | MALME-3M melanoma 99.5% | MDA-MB-231 breast 85.8% | RXF 393 renal 102% | SF-268 CNS 98.9% | SF-295 CNS 112% | SF-539 CNS 89.2% | UACC-257 melanoma 103% | M14 melanoma 96.9%

CCOC(=O)c1c(-c2ccccc2)n2c(=O)cc(C)c3c(O)c(O)cc1c32
inactive: NCI-H23 lung 66.2% | NCI-H226 lung 84.6% | NCI-H322M lung 50.3% | HOP-62 NSCLC 39.4% | NCI-H460 lung 20.3% | HOP-92 NSCLC 47% | NCI-H522 lung 66.2% | A549/ATCC NSCLC 43.1% | 786-0 renal 62.7% | COLO 205 colon 86.9% | DU-145 prostate 76.9% | K-562 leukemia 53.4% | MALME-3M melanoma 64.7% | MDA-MB-231 breast 76.3% | RXF 393 renal 76.3% | SF-268 CNS 52.2% | SF-295 CNS 59.9% | SF-539 CNS 75.7% | UACC-257 melanoma 69.7% | M14 melanoma 66.2%

CC/C=C1/C(=O)C=C[C@@H]1C/C=C\CCCC(=O)OC
inactive: NCI-H23 lung 74.8% | NCI-H226 lung 88.1% | NCI-H322M lung 108% | HOP-62 NSCLC 90.5% | NCI-H460 lung 97.9% | HOP-92 NSCLC 91.3% | A549/ATCC NSCLC 90.2% | 786-0 renal 82.5% | DU-145 prostate 77.1% | MALME-3M melanoma 56.3% | MDA-MB-231 breast 28.7% | RXF 393 renal 103% | SF-268 CNS 79.7% | SF-295 CNS 88.7% | SF-539 CNS 108% | UACC-257 melanoma 73.1% | M14 melanoma 50.5%
active: NCI-H522 lung -38.3% | K-562 leukemia 4.34%

Cc1ccc(C)c(-n2c(-c3ccc(Br)cc3)csc2=NC(=O)c2ccccc2F)c1
inactive: NCI-H23 lung 54.7% | NCI-H226 lung 82.5% | NCI-H322M lung 92.8% | HOP-62 NSCLC 95.8% | NCI-H460 lung 40.3% | HOP-92 NSCLC 67.6% | NCI-H522 lung 168% | A549/ATCC NSCLC 71.4% | 786-0 renal 71.1% | DU-145 prostate 102% | K-562 leukemia 23.9% | MALME-3M melanoma 73.9% | MDA-MB-231 breast 84.1% | RXF 393 renal 81.8% | SF-268 CNS 99.6% | SF-295 CNS 73% | SF-539 CNS 89% | UACC-257 melanoma 57% | M14 melanoma 81.3%
